About 83,000 compounds went through this panel and 20% of them were active in at least one assay; those are over-represented in the sample as a whole.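 Growth was measured after 48 h exposure to one concentration of compound in 96-well plates. Values under 10 count as active.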 A number with no mark means an inactive call. Calls of active or inactive are those of the source.
Tests used:
Assay in all cases: NCI-60 one-dose screen, 48 h (100 = growth as untreated, 0 = no growth, -100 = all killed)
Settings in all cases: 10 µM unless noted
NCI-H226 lung = test system: NCI-H226 lung
NCI-H322M lung = test system: NCI-H322M lung
HOP-62 NSCLC = test system: HOP-62 NSCLC
NCI-H460 lung = test system: NCI-H460 lung
NCI-H522 lung = test system: NCI-H522 lung
A549/ATCC NSCLC = test system: A549/ATCC NSCLC
786-0 renal = test system: 786-0 renal
COLO 205 colon = test system: COLO 205 colon
DU-145 prostate = test system: DU-145 prostate
K-562 leukemia = test system: K-562 leukemia
MDA-MB-231 breast = test system: MDA-MB-231 breast
SF-268 CNS = test system: SF-268 CNS
SF-295 CNS = test system: SF-295 CNS
SF-539 CNS = test system: SF-539 CNS
UACC-257 melanoma = test system: UACC-257 melanoma
M14 melanoma = test system: M14 melanoma
HCT-15 colon = test system: HCT-15 colon
MALME-3M melanoma = test system: MALME-3M melanoma
RXF 393 renal = test system: RXF 393 renal

Row | Compound | growth (NCI-H226 lung) [%] | growth (NCI-H322M lung) [%] | growth (HOP-62 NSCLC) | growth (NCI-H460 lung) | growth (NCI-H522 lung) | growth (A549/ATCC NSCLC) [%] | growth (786-0 renal) [%] | growth (COLO 205 colon) [%] | growth (DU-145 prostate) | growth (K-562 leukemia) | growth (MDA-MB-231 breast) | growth (SF-268 CNS) [%] | growth (SF-295 CNS) | growth (SF-539 CNS) | growth (UACC-257 melanoma) | growth (M14 melanoma) | growth (HCT-15 colon) | growth (MALME-3M melanoma) [%] | growth (RXF 393 renal)
1 | O=C(Nc1nc(-c2ccccc2)cs1)c1cc(O)c(O)c(O)c1 | 67.9 | 69.1 | 46.4% | 34.7% | -29.4% (active) | 46.2 | 41.6 | 84.5 | 57.7% | 19.6% | 44% | 43.7 | 58.5% | 42% | 80.9% | 54.4% | 27.3% |  | 
2 | O=C(CSc1nc2c(n1Nc1ccccc1)-c1ccccc1SC2)Nc1nc(-c2ccc(Cl)cc2)cs1 | 92 | 91.1 | 62.3% | 77% | 65.2% | 25.7 | 71.5 |  | 73.5% | 78% | 75.1% | 47.2 | 45.3% | 70.2% | 89.5% | 59.9% | 77.4% | 64.2 | 98.8%
3 | COC(=O)c1ccc2c(c1)nc(-c1ccc(O)c(OC)c1)n2-c1cc(C(C)(C)C)[nH]n1 | 106 | 103 | 128% | 96.3% | 78.7% | 87.9 | 97.7 | 120 | 118% | 90.6% | 97.7% | 104 |  | 105% | 101% | 95.7% | 115% | 114 | 131%
4 | CCOC(=O)C1=NN(c2ccc(Cl)cc2)C2C3N(c4ccc(Cl)cc4)N=C(C(=O)OCC)N3c3ccccc3N12 (configuration not stated) | 107 | 98.5 | 114% | 106% | 88.7% | 99 | 95.6 | 128 | 118% | 70.7% | 103% | 102 |  | 116% | 119% | 102% | 121% | 132 | 106%
5 | COc1ccc2c(c1)nc(N)c1c3cc(OC)c(OC)cc3cn21 | 78.2 | 84.6 | 76.9% | 20.5% | -8.03% (active) | 43.8 | 43.1 |  |  |  | 83.8% | 55.1 | 31% | 78.6% | 94.8% | 31.6% |  | 71.3 | 46.3%
6 | COc1ccc(C2CC(c3ccc(OC)c(OC)c3)=NN2C(=O)c2cc(OC)c(OC)c(OC)c2)cc1 (configuration not stated) | 51.9 | 37.7 | 34.8% | 6.07% (active) | -35.9% (active) | 27.2 | 26.7 |  | 11.6% | 28.3% | 12.6% | 54.7 | 4.28% (active) | -14.5% (active) | 66.3% | -11.8% (active) | 32.8% | 57.7 | -21.4% (active)
7 | N=c1ccn2c(n1)O[C@@H]1[C@@H](O)[C@H](CO)O[C@@H]12 | 92.4 | 82.2 | 47.7% | 12.3% | 39.4% | 22.2 | 31.1 |  | 51.4% | 67.1% | 91.7% | 65.8 | 88.7% | 98.4% | 70.3% | -1.79% (active) | 64.4% | 59.1 | 96.4%
8 | CCCOc1ccc2c(c1)CC[C@@H]1[C@@H]2CC[C@@]2(C)[C@H]1CC[C@]2(C)O | 92.3 | 71.4 | 89.7% | 35.8% | 76.4% | 63.7 | 90.3 | 28.2 | 91.6% | 1.46% (active) | 51.1% | 81.5 | 58.7% | 67.5% | 73.8% | 79.5% | 56.7% |  | 83.7%
9 | Nc1ccc2c3c(cccc13)-c1ccccc1-2 | 55.5 | 75.1 | 100% | 99.1% | 68.5% | 85.1 | 68.4 | 96.5 | 109% | 84.4% | 76.5% | 78.4 | 102% |  | 104% | 90.2% | 86.1% | 98.4 | 93%
10 | CSc1ccc2c(c1)N(CCC1CCCCN1C)c1ccccc1S2 (configuration not stated) | 107 | 64 | 68.8% | 46.8% | 56.3% | 63.9 | 43.9 | 18.9 | 68.7% | 1.49% (active) | 46.3% | 54.5 | 58.4% |  | 32.8% | -57.9% (active) | 43.4% | 72.8 | 26.7%
11 | COc1ccc(Nc2nccc(N3CCN(c4c5ccc(Cl)cc5nc5ccc(OC)cc45)CC3)n2)cc1 | 93.8 | 83.5 | 95.6% | 85.8% | -58.3% (active) | 75.2 | 60 | 61.1 | 86.6% | 25.4% | 61.3% | 66.7 | 78.6% | 92.8% | 102% | 88.4% | 36.9% | 46 | 
12 | COc1cc(OC)c2sc(-c3ccc(-n4cncc4-c4ccc(N)cc4)cc3)nc2c1 | 98.7 | 84.7 | 110% | 78.7% | 84.8% | 60 | 71.8 |  | 80.3% | 59.9% | 87.3% | 74.5 | 48.1% | 84.6% | 69.8% | 76.4% | 69.7% | 84.4 | 81.5%
13 | COC(=O)CCC1=C(C)C(C)=N/C1=C\c1[nH]c(-c2ccc[nH]2)cc1OC | 20.7 | 12.1 | -3.16% (active) | 0.969% (active) | -62.7% (active) | 11.1 | 10.1 | 12.9 | 9.9% (active) | -16.4% (active) | -33.4% (active) | 25.3 | -44.6% (active) | -9.38% (active) | -1.25% (active) | 9.58% (active) | -2.64% (active) |  | 23.3%
14 | CCCCCCCCCCCCNc1ncnc2[nH]ncc12 | 72.9 | 99.3 | 93.4% | 79.2% | 76.1% | 71.1 |  | 95.4 | 85.9% | 48.7% | 68.6% | 84 | 54.8% | 77% | 50.2% | 74.2% | 84.9% | 84.7 | 96.4%
15 | CCN(CC)CCNc1ccc(Cl)cc1Cl | 108 | 94.9 | 95.8% | 107% | 98.5% | 107 | 104 | 108 | 107% | 104% | 118% | 101 | 109% | 111% | 95% | 102% | 107% | 106 | 103%
16 | O=C(Nc1ccncc1)C(=O)c1cn(S(=O)(=O)c2cccc(F)c2)c2ccccc12 | 75.8 |  | 52.7% | 65.4% | -12.5% (active) | 67.3 | 61.7 | 106 | 50% | 23.9% | 67.4% | 75.9 |  | 27.3% | 75.6% | 26.8% | 25.3% | 58.2 | 59.9%
17 | Cc1cc(NC(=O)c2ccc(N)cc2)ccc1N=Nc1ccc2c(O)c(N=Nc3ccc(Cl)c(S(=O)(=O)O)c3)c(S(=O)(=O)O)cc2c1 | 81.9 | 62.5 | 64.2% | 49.7% | 78.6% | 60.5 | 110 | 117 | 111% | 62.4% | 109% | 89.9 |  | 87.3% | 87.5% | 92.5% | 83.6% | 105 | 68.6%

Reference: PubChem BioAssay (NCI)
